# Reference: PubChem BioAssay AID449762 (Southern Research Specialized Biocontainment Screening …, 2010)
# Several values for one entry are separate records, joined by “and”; a condition that tells them apart may be missing. Equal values may be shown once. Hit rate of the full screen: of about 330,000 compounds, about 1,900 (0.58%) were called active. Not shown: some 4% with an inconclusive outcome. Only a sample is shown. Results with a measured potency or affinity are listed apart. A number with no mark means an inactive call. No stated cut-off is given here; in the data, inconclusive means inhibition above about 70% without an active follow-up result; inactive means below that.
# Test: M. tuberculosis growth inhibition, HTS (AID 449762);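 further: bacterial growth assessed after seven days of incubation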
# Settings: M. tuberculosis H37Rv growth inhibition, 7H9 media; at 25 µM; active compounds read high
row,SMILES,inhibition
1,COC(=O)c1cc(C)sc1NC(=O)CN1CCN(C(=O)c2ccco2)CC1,-5.56%
2,CCOC(=O)c1cc(C)sc1NC(=O)CN1CCN(C(=O)c2ccco2)CC1,17%
3,CCCn1nc(C(=O)NNC(=O)c2cc(S(=O)(=O)NC)ccc2Br)c2ccccc2c1=O,-2.51%
4,COC(=O)c1ccc([C@H]2CC(=O)O2)cc1,-4.85%
5,O=C(N/N=C/c1ccccn1)c1ccc(NC(=O)c2ccc(F)cc2)cc1,2.56%
6,COc1ccc(/C=N/NC(=O)CSCc2ccc([N+](=O)[O-])cc2)cc1OC,-9.89%
7,O=C(CSCc1ccc([N+](=O)[O-])cc1)N/N=C/c1cccnc1,3.16%
8,COc1cc(C(=O)OCC#N)ccc1OCc1c(C)noc1C,9.39%
9,CCOc1cc(NCc2ccccc2)c2ncn(C(C)C)c2c1,67.6%
10,COc1cc(NCc2ccccc2)c2ncn(C(C)C)c2c1,1.58%
11,COc1ccccc1CNC(=O)C(CCSC)NS(=O)(=O)c1ccc2c(c1)oc(=O)n2C (stereo not drawn),3.84%
12,O=C(C(=O)N1CC=C(c2ccccc2)CC1)c1c[nH]c2ccccc12,5.82%
13,O=S(=O)(NCc1ccco1)c1ccc2ccccc2c1,10.5%
14,Cc1ncsc1CCOC(=O)c1ccccc1,4.41%
15,CC(=O)Nc1ccc(NC(=O)COc2ccc([N+](=O)[O-])cc2)cc1,-3.36%
16,Cc1ncsc1CCOC(=O)c1cccc([N+](=O)[O-])c1,8.02% and -15.9%
17,COC(=O)c1ccc(NC(=O)COc2ccc([N+](=O)[O-])cc2)cc1,-9.31%
18,O=C(Nc1ccc(Cl)c(S(=O)(=O)Nc2ccccc2Cl)c1)c1cccs1,-2.32%
19,CC(C)(C)NCCOCCOc1ccccc1-c1ccccc1,5.36%
20,N#Cc1ccccc1S(=O)(=O)N1CCN(C(=O)[C@H](Cc2ccccc2)NC(=O)c2ccco2)CC1,-9.05%

row,SMILES,inhibition
1,CCCCCC[N+](C)(C)CCSSCC[N+](C)(C)CCCCCC,-17.5%
2,C#CC[N+](C)(C)CCCCCCCCCC,6.64%
3,CC(C)(C)c1ccc(S(=O)(=O)N2CCN(CC(O)COCC3CCCO3)CC2)cc1 (stereo not drawn),7.79%
4,Cc1cc(/C=N/NC(N)=O)c(C)n1-c1ccc(F)cc1,1.83%
5,Cc1cccc(C)c1-n1c(C)cc(/C=N/NC(N)=S)c1C,51.5%
6,NSc1nc(N)c2nc(-c3ccccc3)c(-c3ccccc3)nc2n1,7.97%
7,Nc1nc(N)c2nc(-c3ccccc3)c(N)nc2n1,16.7%
8,COc1cccc(/C=N/NC(=O)CCCC(=O)Nc2ccc(Br)cc2)c1,-7.05%
9,CCc1ccc(N2CC(C(=O)OCC(=O)Nc3ccc(C(C)=O)cc3)CC2=O)cc1 (stereo not drawn),-5.19%
10,S=C1NC2=C(CCCC2)C2(CCCCC2)N1,-1.82%
11,CC(C)(C)NC(=O)NC(=O)CSc1ncccn1,4.89%
12,C=CCn1c(NCc2ccc3c(c2)OCO3)nc2ccccc21,1.97%
13,O=C1OCc2nc3cc4c(cc3c(-c3ccc(F)cc3)c21)OCO4,3.09%
14,COc1ccccc1/C=C/C(=O)Nc1ccc(S(=O)(=O)Nc2cc(C)nc(C)n2)cc1,8.18%
15,Cc1cc(NS(=O)(=O)c2ccc(NC(=O)/C=C/c3ccccc3Cl)cc2)no1,40.1%
16,O=C(O)/C=C\C(=O)Nc1ccc(N2CCN(c3ccc(F)cc3)CC2)cc1,14%
17,O=c1oc2ccccc2c(O)c1/C=N/c1ncccn1,4.28%
18,Cn1c(O)c(/C=C2\C=Nc3ccccc32)c(=O)n(C)c1=O,3.29%
19,Cc1cc2cc(CNC(=S)Nc3ccc(OC(F)(F)F)cc3)ccc2n1C,-4.09%
20,O=S(=O)([N-]c1nc2ccccc2nc1-n1cc[n+](Cc2ccccc2)c1)c1ccccc1,1.97%

row,SMILES,inhibition
1,CCCC[n+]1ccn(-c2nc3ccccc3nc2[N-]S(=O)(=O)c2ccccc2)c1,-13.6%
2,O=C(NCCc1ccc(Cl)cc1)C1CCC(CNc2nc(=S)[nH]c3ccccc23)CC1 (stereo not drawn),5.86%
3,O=C1OC(CCl)CN1Cc1c(Cl)cccc1Cl (stereo not drawn),-11.9%
4,Cc1nn(Cc2ccccc2Cl)c(C)c1C(=O)NCC(c1cccs1)N1CCOCC1 (stereo not drawn),0.07%
5,COc1ccc(C)cc1NC(=O)CCN1CCN(c2ccccc2)CC1,5.54%
6,Cc1ccc(Cn2c(=N)n(CC(O)c3ccco3)c3ccccc32)cc1 (stereo not drawn),-10.2%
7,N=c1n(Cc2ccccc2)c2ccccc2n1CC(O)c1ccco1 (stereo not drawn),-2.81%
8,COc1ccc(C(=O)CC(c2ccccc2)S(=O)(=O)c2ccc(C)cc2)cc1 (stereo not drawn),11.8%
9,COc1ccc(C(CC(=O)c2ccccc2)S(=O)(=O)c2ccccc2)cc1 (stereo not drawn),21.9%
10,O=[N+]([O-])c1cccc(/C=N/Nc2nc(C(Cl)(Cl)Cl)nc3ccccc23)c1,4.81%
11,COc1ccc(CN=C2NC(=O)CC(C(=O)Nc3ccc(Cl)cc3)S2)cc1 (stereo not drawn),-3.21%
12,O=C(Nc1ccc(S(=O)(=O)Nc2nccc(C3Cc4ccccc4C(=O)O3)n2)cc1)c1ccccc1 (stereo not drawn),0.33%
13,Cc1cc(C)c(NC(=O)CCCn2c(=O)oc3ccccc32)c(C)c1,0.61%
14,Cc1[nH][nH]c(=O)c1C(c1ccc(-c2cccc(Cl)c2)o1)c1c(C)[nH][nH]c1=O,4.79%
15,Cc1[nH][nH]c(=O)c1C(c1ccc(-c2cccc(C(=O)O)c2)o1)c1c(C)[nH][nH]c1=O,0.63%
16,CC(OC(=O)c1nn(C(C)C)c(=O)c2ccccc12)C(=O)Nc1ncc(Cl)cc1Cl (stereo not drawn),-5.66%
17,Cc1cc(=O)oc2cc(OC(C)C(=O)N3CCCc4ccccc43)ccc12 (stereo not drawn),-5.32%
18,CC(NCC1COc2ccccc2O1)C1COc2ccccc2O1 (stereo not drawn),-4.91%
